{"source": "PubChem BioAssay (NCATS)", "note": "Results filed as inconclusive are left out. Unmarked numbers belong to inactive results. The source made the active and inactive calls. Calls follow the shape of the full dose curve. Potency is read from the fitted curve at half-maximal effect."}
{"experiment": "Cell Viability - SK-N-SH (AID 435);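 also: compound exposure lasted 40 h at 37 °C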", "conditions": "SK-N-SH neuroblastoma cell viability qHTS", "from_the_text": "NIH Chemical Genomics Center [NCGC]\nNIH Molecular Libraries Screening Centers Network [MLSCN]\nNational Institutes of Environmental Health Sciences [NIEHS]\nNational Toxicology Program [NTP]\nWe have developed a 1536-well cell-based assay for quantitative high throughput screening (qHTS) against a number of cell lines to determine in vitro cytotoxicity of small molecules. This particular assay uses the SK-N-SH cell line which is derived from human neuroblastoma.\nNCGC Assay Protocol Summary:\nThe CellTiter-Glo luminescent cell viability assay (Promega) is a homogeneous method to measure the number of viable cells in culture. The end point readout of this assay is based on quantitation of intracellular ATP, an indicator of metabolic activity, using the luciferase reaction. Luciferase catalyzes the oxidation of beetle Luciferin to oxyluciferin and light in the presence of ATP. The luminescent signal is proportional to amount of ATP present.\nUsing the CellTiter-Glo luminescent cell viability assay, the amount of cellular ATP was measured in the SK-N-SH cell line with complete culture medium following compound treatment for 40 hours. The assay was performed in opaque white Kalypsys 1536-well plates. In the screen, tamoxifen and doxorubicin were used as positive controls. Library compounds were measured for their ability to cause acute toxicity in the cell line, as reflected by a decrease in intracellular ATP levels, in a concentration-dependent manner. Data were normalized to the controls for basal activity (DMSO only) and 100% inhibition (100 uM tamoxifen). AC50 values were determined from concentration-response data modeled with the standard Hill equation.\nqHTS protocol fo CellTiter Glo SK-N-SH cellular assay\n[Step] [Parameter] [Value] [Description]\n1. Reagent; 5 uL; 1500 SK-N-SH cells/well\n2. Time; 5 hr; 37 °C incubation\n4. Controls; 23 nL; Tamoxifen 0.34 uM to 100 uM & Doxorubicin 0.02 nM to 100 uM\n5. Time; 40 hr; 37 °C incubation\n6. Reagent; 5 uL; CellTiter Glo reagent\n7. Time; 20 min; Room Temperature\n8. Detection; Luminescence; Viewlux plate reader\nKeywords: cell viability, cytotoxicity, SK-N-SH cell line, luminescence, NTPHTS, NTPHTS_NCGC, NIEHS, EPA, DSSTox, MLSMR, MLSCN, NIH Roadmap, qHTS, NCGC"}
{"smiles": "CCO", "Potency": "> 92 µM"}
{"smiles": "CCCCCCCCCCCCCC(=O)O", "Potency": "> 92 µM"}
{"smiles": "C=CC(=C)CCC=C(C)C", "Potency": "> 92 µM"}
{"smiles": "CCO[Si](CCCN)(OCC)OCC", "Potency": "> 92 µM"}
{"smiles": "O=C(O)c1ccccc1", "Potency": "> 92 µM"}
{"smiles": "O[C@@H]([C@H](O)[C@@H](O)CBr)[C@@H](O)CBr", "Potency": "> 92 µM"}
{"smiles": "CC12CCC(CC1=O)C2(C)C", "note": "(stereo not given)", "Potency": "> 92 µM"}
{"smiles": "CN(C)C=O", "Potency": "> 92 µM"}
{"smiles": "COCC(=O)O", "Potency": "> 92 µM"}
{"smiles": "CCCN(CCC)C(=O)SCC", "Potency": "> 92 µM"}
{"smiles": "c1ccccc1", "Potency": "> 92 µM"}
{"smiles": "C1OCOCO1", "Potency": "> 92 µM"}
{"smiles": "Cc1ccc([N+](=O)[O-])cc1N", "Potency": "> 92 µM"}
{"smiles": "O=C(O)c1ccccc1C(c1ccc(O)cc1)c1ccc(O)cc1", "Potency": "> 92 µM"}
{"smiles": "CC1=CC(C)(C)Nc2ccccc21", "Potency": "> 92 µM"}
{"smiles": "Nc1ccc(Cl)cc1Cl", "Potency": "> 92 µM"}
{"smiles": "Clc1cc(Cl)c(Cl)c(Cl)c1Cl", "Potency": "> 92 µM"}
{"smiles": "COc1c2ccoc2cc2oc(=O)ccc12", "Potency": "> 92 µM"}
{"smiles": "COC(=O)c1ccc(C)cc1", "Potency": "> 92 µM"}
{"smiles": "O=C1CCc2ccccc2O1", "Potency": "> 92 µM"}
{"smiles": "Cc1ccccc1C", "Potency": "> 92 µM"}
{"smiles": "CN(C)CCCCCCN(C)C", "Potency": "> 92 µM"}
{"smiles": "O=C(O)CC(C(=O)O)C(CC(=O)O)C(=O)O", "note": "(stereo not given)", "Potency": "> 92 µM"}
{"smiles": "CCCCOCCO", "Potency": "> 92 µM"}
{"smiles": "O=C(/C=C/c1ccc(O)c(O)c1)O[C@@H](C(=O)O)[C@@H](OC(=O)/C=C/c1ccc(O)c(O)c1)C(=O)O", "Potency": "> 92 µM"}
{"smiles": "COc1ccc2nc(N)sc2c1", "Potency": "> 92 µM"}
{"smiles": "O=[N+]([O-])c1cccc(Cl)c1Cl", "Potency": "> 92 µM"}
{"smiles": "C=CCc1ccc(OC)c(OC)c1", "Potency": "> 92 µM"}
{"smiles": "CCCCCCCCO", "Potency": "> 92 µM"}
{"smiles": "CC(=O)OC/C=C(\\C)CCC=C(C)C", "Potency": "> 92 µM"}
{"smiles": "CC1=C2[C@H](/C=C(\\C)C(=O)O)CC[C@@H](C)[C@H]2CC1", "Potency": "> 92 µM"}
{"smiles": "Cc1c(N=C=O)cccc1N=C=O", "Potency": "> 92 µM"}
{"smiles": "COc1ccc(/C=C/c2cc(OC)cc(=O)o2)cc1", "Potency": "> 92 µM"}
{"smiles": "NC1=NC(S)C2N=CN=C2N1", "note": "(stereo not given)", "Potency": "0.182 µM (active)"}
{"smiles": "O=C1c2ccccc2C(=O)C1c1ccc2ccccc2n1", "Potency": "34 µM (active)"}
{"smiles": "c1ccc2c(c1)c1cccc3ccc4cccc2c4c31", "Potency": "> 92 µM"}
{"smiles": "CC1(C)CC(N=C=O)CC(C)(CN=C=O)C1", "note": "(stereo not given)", "Potency": "> 92 µM"}
{"smiles": "CCCCCCCCCCCCCCC1CO1", "note": "(stereo not given)", "Potency": "> 92 µM"}
{"smiles": "Cc1ccc(N)c([N+](=O)[O-])c1", "Potency": "> 92 µM"}
{"smiles": "C=Cc1ccccc1Cl", "Potency": "> 92 µM"}
